# PubChem BioAssay (Tox21)
# Several values for one entry are separate records, joined by “and”; a condition that tells them apart may be missing. Equal entries are not always repeated. Records with an inconclusive call do not appear. A structure can be active in one record and inactive in another. Activity calls are given as the source filed them. The call rests on the fitted dose curve; in most records, active means well fitted activation curve with a large enough effect in the signal ratio in the repeat runs (not every such curve was filed as active); inconclusive means weak or mixed curves, or effect the other way; inactive means no such curve, though single readings can be large or run the other way; the % refers to the signal ratio.
# Target: Peroxisome proliferator-activated receptor gamma (Homo sapiens) (UniProt P37231)
# Sequence (P37231 whole entry, looked up): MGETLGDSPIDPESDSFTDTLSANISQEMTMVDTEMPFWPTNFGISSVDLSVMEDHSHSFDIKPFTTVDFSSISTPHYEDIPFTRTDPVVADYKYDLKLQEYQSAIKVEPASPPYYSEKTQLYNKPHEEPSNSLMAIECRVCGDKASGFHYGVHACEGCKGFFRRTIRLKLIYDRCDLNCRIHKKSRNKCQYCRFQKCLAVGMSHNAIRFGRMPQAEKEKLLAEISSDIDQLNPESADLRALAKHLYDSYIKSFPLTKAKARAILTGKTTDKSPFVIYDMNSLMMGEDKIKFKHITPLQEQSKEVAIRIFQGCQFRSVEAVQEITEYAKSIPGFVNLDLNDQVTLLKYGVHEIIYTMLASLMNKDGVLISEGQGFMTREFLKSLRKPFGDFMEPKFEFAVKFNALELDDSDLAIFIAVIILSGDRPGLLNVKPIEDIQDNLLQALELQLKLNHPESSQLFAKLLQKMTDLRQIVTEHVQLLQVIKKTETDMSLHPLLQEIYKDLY
# Assay: qHTS assay to identify small molecule agonists of the peroxisome proliferator-activated receptor gamma (PPARg) signaling pathway (AID 743094)
# Details: HEK293H PPARg-UAS-bla, beta-lactamase FRET ratio, 17 h; series mostly up to 57 µM; activation: at the top concentration
# Description: U.S. Tox21 Program National Center for Advancing Translational Sciences [NCATS] NIH Chemical Genomics Center [NCGC] U.S. Environmental Protection Agency [EPA] National Institutes of Environmental Health Sciences [NIEHS] National Toxicology Program [NTP] U.S. Food and Drug Administration [FDA] Tox21 Assay Overview: The peroxisome proliferator-activated receptors (PPARs) are lipid-activated transcription factors of the nuclear receptor superfamily with three distinct subtypes namely PPAR alpha, PPAR delta (also called PPAR beta) and PPAR gamma (PPARg). All these subtypes heterodimerize with Retinoid X receptor (RXR) and these heterodimers regulate transcription of various genes. PPAR-gamma receptor (glitazone receptor) is involved in the regulation of glucose and lipid metabolism. To identify the compounds that activate PPAR-gamma signaling, GeneBLAzer PPAR gamma UAS-bla HEK293H cell line (Invitrogen, Carlsbad, CA, USA) containing a beta-lactamase reporter gene under control of the control of an upstream activator sequence (UAS) stably integrated into HEK293H cells was used to screen Tox21 compound library.
# Tox21 Assay Protocol Summary: PPARg-bla cells were dispensed at 3000 cells/6uL/well in 1536-well black wall/clear bottom plates using a Multidrop Combi (Thermo Fisher Scientific, Waltham, MA) dispenser. After the assay plates were incubated at 37C and 5% CO2 for 5 h, 23 nL of compounds dissolved in DMSO, positive controls or DMSO only was transferred to the assay plate by a Pintool station (Kalypsys, San Diego, CA). The assay plates were incubated at 37C for 17 h. After 1 uL of LiveBLAzerTM B/G FRET substrate was added using a Bioraptr Flying Reagent Dispenser (FRD) workstation (Beckman Coulter, Indianapolis, IN, USA), the plates were incubated at room temperature for 1 h, and fluorescence intensity was measured by an Envision plate reader (PerkinElmer, Shelton, CT).
# On the % scale 0 is the no-effect control and ±100 the full control effect; potency means the concentration at half of the fitted maximal effect.
SMILES,activation,Potency
CCCN(CCC)CCc1c[nH]c2ccccc12,-8.03% (inactive),
Clc1ccc(C(Cl)(Cl)Cl)c(Cl)c1,-4.68% [at 78.9 µM] (inactive),
CN(C)CCc1c[nH]c2cccc(O)c12,-0.0902% (inactive),
Clc1ccc(-c2ccc(Cl)c(Cl)c2Cl)c(Cl)c1Cl,-3.84% (inactive),
Nc1ccc(Cc2ccc(N)c(Cl)c2)cc1Cl,-10.8% (inactive),
CCN(CC)c1c([N+](=O)[O-])cc(C(F)(F)F)c(N)c1[N+](=O)[O-],4.93% (inactive),
CC(=O)OC1(c2ccccc2)CCN(CCc2ccccc2)CC1,-7.83% [at 78.9 µM] (inactive),
ClC(Cl)=C(Cl)Cl,-0.43% (inactive),
FC(F)(F)c1cccc(C2=CCN(CCc3ccc4ccccc4c3)CC2)c1,2.63% (inactive),
CC(=O)C(Cl)(Cl)Cl,5.75% (inactive),
CC(C)OC(=O)C(O)(c1ccc(Cl)cc1)c1ccc(Cl)cc1,-9.27% (inactive),
Oc1ccc(C(c2ccc(O)cc2)(C(F)(F)F)C(F)(F)F)cc1,,inactive
CCN,-3.33% [at 78.9 µM] (inactive),
BrC(Br)C(Br)(Br)Br,1.35% [at 78.9 µM] (inactive),
CCOP(=S)(OCC)OC(Cl)C(Cl)(Cl)Cl (stereo not given),-0.343% (inactive),
CCCCN(CCCC)C(=S)[S-].CCCCN(CCCC)C(=S)[S-].[Zn+2],,inactive and 30.9 µM (active)
COP(=S)(OC)Oc1cc(Cl)c(Br)cc1Cl,-10.9% (inactive),
COP(=O)(OC)SCn1c(=O)oc2cc(Cl)cnc21,3.38% (inactive),
CC(C)OC(=S)S,6.22% (inactive),
COc1cccc(C(=O)CCN[C@@H](C)[C@H](O)c2ccccc2)c1,1.28% (inactive),

SMILES,activation,Potency
c1ccc2c(c1)[nH]c1cnccc12,12.6% (inactive),
CC1CCC(C(C)C)C(OC(=O)c2ccccc2N)C1 (stereo not given),,inactive
CC(c1ccc(O)cc1)c1ccc(O)cc1,-8.01% (inactive),
N#CNC#N,0.781% [at 78.9 µM] (inactive),
Nc1ccccc1C(=O)Oc1ccc2ccccc2c1,4.03% (inactive),
C[C@H]1CC[C@@H]2[C@@H](C)[C@H]3[C@H](C[C@H]4[C@@H]5CC=C6CC(O[C@@H]7O[C@H](CO)[C@H](O)[C@H](O[C@@H]8O[C@H](CO)[C@@H](O)[C@H](O)[C@H]8O)[C@H]7O[C@H]7O[C@@H](C)[C@H](O)[C@@H](O)[C@H]7O)CC[C@]6(C)[C@H]5CC[C@]34C)N2C1 (stereo not given in full),6.31% (inactive),
CCOP(=O)(NC(C)C)Oc1ccc(SC)c(C)c1 (stereo not given),-6.62% (inactive),
COc1cc(N)c(Cl)cc1C(=O)NC1CN2CCC1CC2 (stereo not given),12.5% (inactive),
ClC1=C(Cl)[C@]2(Cl)[C@H]3[C@H]([C@H]4C=C[C@H]3C4)[C@@]1(Cl)C2(Cl)Cl,-5.6% (inactive),
CC(C)(C)c1cc([N+](=O)[O-])cc(C(C)(C)C)c1O,-7.82% (inactive),
COc1ccc(OC)c(CC(C)N)c1 (stereo not given),0.0248% [at 78.9 µM] (inactive),
O=C(CCCN1CCC2(CC1)C(=O)NCN2c1ccccc1)c1ccc(F)cc1,-8.06% (inactive),
C1CCC2CCCCC2C1 (stereo not given),-2.5% [at 78.9 µM] (inactive),
CN(C)CCc1c[nH]c2ccc(O)cc12,-1.82% (inactive),
ClC(Cl)=C(c1ccc(Cl)cc1)c1ccc(Cl)cc1,,inactive
Cc1cc(C(F)(C(F)(F)F)C(F)(F)F)ccc1NC(=O)c1cccc(I)c1C(=O)NC(C)(C)CS(C)(=O)=O,5.12% (inactive),
O=S(=O)(c1ccc(Cl)cc1)c1ccc(Cl)cc1,-7.2% [at 78.9 µM] (inactive),
CC(Cc1ccc(C(C)(C)C)cc1)CN1C[C@@H](C)O[C@@H](C)C1 (stereo not given in full),-1.82% (inactive),
c1ccc(Nc2ccc3ccccc3c2)cc1,-5.44% (inactive),
ClC1=C(Cl)[C@]2(Cl)[C@@H]3[C@@H]4C[C@@H]([C@H]5O[C@@H]45)[C@@H]3[C@@]1(Cl)C2(Cl)Cl,-9.83% (inactive),
